Here are results for eight compounds from PubChem BioAssay (Tox21).

Test [1] in a line: Nuclear factor erythroid 2-related factor 2/antioxidant responsive element (Nrf2/ARE) small molecule agonists: qHTS cell viability counter screen in human keratinocytes (AID 1919968; active means well fitted curve in the direction sought with a large enough effect in the repeat runs; an effect the other way counts as inactive or inconclusive; further: nearly all actives have a fitted effect of over 55% in size). Put shortly:
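KeratinoSens cells (HaCaT keratinocytes stably carrying an ARE-luciferase reporter) were seeded at 1,500 cells/well and rested 5 h at 37 C/5% CO2. They were then exposed to compounds in DMSO for 23 h. Viability was read by CellTiter-Fluor fluorescence after 1 h.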
For orientation: In qHTS, concentration-response curves come from the screen itself.

A short description of test [2]: Nuclear factor erythroid 2-related factor 2/antioxidant responsive element (Nrf2/ARE) small molecule agonists: luciferase reporter gene qHTS assay in human keratinocytes (AID 1919969). Further: nearly all actives have a fitted effect of over 35% in size. Further: potency means the concentration at half of the fitted maximal effect.
The target in test [3] is Gonadotropin-releasing hormone receptor (Homo sapiens) (UniProt P30968). The test is described as follows: Human gonadotropin-releasing hormone receptor (GnRHR) small molecule agonists, calcium flux assay in GnRHR-HEK293 cells (AID 1920063). Further: nearly all actives have a fitted effect of over 35% in size. Put shortly:
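HEK293 cells stably expressing human GnRHR were plated 18 h at 37 °C, loaded with calcium dye 1 h at 37 °C, then given compound in agonist mode; fluorescence (Ex/Em 480/540) read kinetically for 3 min at 1 s intervals.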
(Calcium assays in cells follow changes in intracellular calcium, usually with a dye or a luminescent sensor.)

Test [4] has as its target KiSS-1 receptor (Homo sapiens) (UniProt Q969F8). The test is described as follows: Human kisspeptin (KISS1R) small molecule agonists, calcium flux assay in KISS1R-HEK293 cells (AID 1920064; active means well fitted curve in the direction sought with a large enough effect in the repeat runs; an effect the other way counts as inactive or inconclusive). Put shortly: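 HEK293 cells stably expressing human KISS1R were plated 18 h at 37 °C, loaded with calcium dye for 1 h at 37 °C, then given compound by pin tool. Fluorescence (Ex/Em 480/540) was read kinetically for 3 min.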

The nature of test [5]: G protein-coupled receptor (GPCR) small molecule agonists, calcium flux assay: HEK293 wild type cell line counter screen (AID 1920065). The procedure, abridged:
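Cells were plated and cultured 18 h at 37 C/5% CO2, then loaded with calcium dye for 1 h at 37 C. Compounds in DMSO were pin-transferred in agonist mode, and fluorescence (Ex/Em 480/540) was read kinetically for 3 min at 1 s intervals.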

A short description of test [6]: p53 small molecule agonists, cell-based qHTS assay with rat liver microsomes (AID 1963578). Put shortly: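 Agonist mode in p53RE-bla reporter cells, with compounds co-incubated 16 h at 37 C alongside 0.5 mg/mL rat liver microsomes and 0.5 mg/mL NADPH (final), followed by a 2 h LiveBLAzer detection step.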
Test [7] in a line: p53 small molecule agonists, cell-based qHTS assay with human liver microsomes: qHTS cell viability counter screen (AID 1963579). Further: nearly all actives have a fitted effect of over 45% in size. Put shortly: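 Metabolically activated exposure: compounds, human liver microsomes and NADPH (0.5 mg/mL final apiece) were added to p53RE-bla cells seeded 5 h earlier, left 16 h at 37 C, and then assessed for viability by CellTiter-Glo luminescence.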

Test [8] is described as follows: p53 small molecule agonists, cell-based qHTS assay with rat liver microsomes: qHTS cell viability counter screen (AID 1963580). Further: nearly all actives have a fitted effect of over 45% in size. Put shortly:
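HCT-116 p53RE-bla, 4,000 cells/well, 5 h pre-incubation; cpd + rat liver microsomes 0.5 mg/mL + NADPH 0.5 mg/mL (final); 16 h, 37 C; CellTiter-Glo, 30 min RT; luminescence.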

Test [9] is described as follows: p53 small molecule agonists, cell-based qHTS assay: qHTS cell viability counter screen (AID 1963581). Further: nearly all actives have a fitted effect of over 45% in size. Put shortly: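 p53RE-bla HCT-116 cells were exposed to compounds for 16 h at 37 C; after the beta-lactamase FRET read in the same wells, CellTiter-Glo was added and luminescence (intracellular ATP) read after 30 min at room temperature.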
Test [10] in a line: p53 small molecule agonists, cell-based qHTS assay (AID 1963582; active means well fitted activation curve with a large enough effect in the signal ratio in the repeat runs, not every such curve was filed as active; the % refers to the signal ratio). Put shortly: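 p53RE-bla beta-lactamase reporter cells rested 5 h at 37 C/5% CO2, then received compounds in DMSO by pin transfer and were incubated 16 h at 37 C. LiveBLAzer B/G FRET substrate was loaded for 2 h at room temperature before fluorescence reading.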
Test [11] has as its target 5-hydroxytryptamine receptor 2A (Homo sapiens) (UniProt P28223). The test is described as follows: 5-hydroxytryptamine receptor 2A (HTR2A) small molecule antagonists, cell-based qHTS assay (AID 1963586). Further: nearly all actives have a fitted effect of over 45% in size. Further: potency means the concentration at half of the fitted maximal effect. The procedure, abridged: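 Antagonist-mode intracellular calcium assay: DOI (4 nM) added after 5 min compound pre-incubation at room temperature to dye-loaded HTR2A-CHO cells. Fluorescence followed for 3 min, sampled every second.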

The target is the same in test [12]. The experiment in a line: 5-hydroxytryptamine receptor 2A (HTR2A) small molecule agonists, cell-based qHTS assay (AID 1963587). Further: nearly all actives have a fitted effect of over 30% in size. The procedure, abridged: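 Kinetic calcium-flux fluorescence (2 min, 1 sec intervals) after compound addition in agonist mode. HTR2A-CHO cells were cultured 18 h, then dye-loaded 1 h at 37 C.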
Test [13] has as its target Muscarinic acetylcholine receptor M1 (Homo sapiens) (UniProt P11229). The experiment in a line: Cholinergic receptor muscarinic 1 (CHRM1) small molecule antagonists, cell-based qHTS assay (AID 1963588). Further: nearly all actives have a fitted effect of over 40% in size. Further: potency means the concentration at half of the fitted maximal effect. The procedure, abridged: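 CHRM1-CHO calcium-flux assay, antagonist mode. Cells were seeded 18 h, dye-loaded 1 h at 37 C and given compound for 5 min at RT, then acetylcholine was added at 50nM. FDSS fluorescence was read 3 min; 15 concentrations, three runs.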

Test [14] shares this target. The experiment in a line: Cholinergic receptor muscarinic 1 (CHRM1) small molecule agonists, cell-based qHTS assay (AID 1963589). Further: nearly all actives have a fitted effect of over 35% in size. The procedure, abridged: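 CHO cells stably expressing human CHRM1, seeded 18 h at 37 C/5% CO2, dye-loaded 1 h at 37 C, then given compound in agonist mode; intracellular calcium fluorescence read kinetically at 1 s intervals. Fifteen concentrations, three independent runs.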

Test [15] in a line: cAMP Responsive Elements (CRE) small molecule agonists, cell-based qHTS assay (AID 1963590). The procedure, abridged: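 CRE-bla HEK 293T cells in DMEM with 10% dialyzed FBS, NEAA, pyruvate and 25 mM HEPES were plated 18 h at 37 C/5% CO2, then exposed to compounds in DMSO for 3 h before LiveBLAzer B/G FRET substrate addition.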
Test [16] in a line: cAMP Responsive Elements (CRE) small molecule antagonists, cell-based qHTS assay (AID 1963591; active means well fitted inhibition curve with a large enough effect in the signal ratio in the repeat runs, not every such curve was filed as active; the % refers to the signal ratio). Put shortly:
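CRE-bla HEK293T cells were plated 18 h at 37 °C/5% CO2, pinned with compound in DMSO, then stimulated with NKH477 at 0.25 uM final for 3 h. LiveBLAzer B/G FRET substrate was added and plates incubated 2 h at room temperature.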

Test [17] deals with Beta-2 adrenergic receptor (Homo sapiens) (UniProt P07550). The experiment in a line: Adrenergic beta2 receptor (ADRB2) small molecule antagonists, cell-based qHTS assay (AID 1963592). Further: series mostly up to about 92 µM; nearly all actives have a fitted effect of over 50% in size. Put shortly:
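Cells (CHO, stable ADRB2 overexpression) incubated 18-20hr at 37C; compounds added from DMSO; agonist mix (1nM isoproterenol, 100uM IBMX, 25uM Ro-20-1724) added; 0.5hr RT; d2-cAMP and anti-cAMP-cryptate added; 1hr RT; 665/615 nm read.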

The target is the same in test [18]. The test is described as follows: Adrenergic beta2 receptor (ADRB2) small molecule agonists, cell-based qHTS assay (AID 1963593).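 Further: CHO cells stably overexpressing human ADRB2.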 Put shortly: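 CHO cells stably over-expressing ADRB2 were plated overnight at 37C, then dosed with compounds plus a stimulation mix containing 100uM IBMX and 25uM Ro-20-1724 for 0.5hr at room temperature. cAMP was measured by HTRF competition, 1hr.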

Test [19] deals with D(2) dopamine receptor (Homo sapiens) (UniProt P14416). The test is described as follows: Dopamine D2 receptor (DRD2) small molecule antagonists, cell-based qHTS assay (AID 1963595; active means well fitted inhibition curve with a large enough effect in the signal ratio in the repeat runs, with a control signal flat; the % refers to the signal ratio; further: potency means the concentration at half of the fitted maximal effect). Put shortly:
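Antagonism was scored as restored cAMP in HEK293-DRD2 cells. These cells were stimulated with 200 nM NKH477 and 12 nM quinpirole for 30 min at room temperature, in the presence of 0.1 mM Ro20-1724.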

The target is the same in test [20]. The test is described as follows: Dopamine D2 receptor (DRD2) small molecule agonists, cell-based qHTS assay (AID 1963594). Further: nearly all actives have a fitted effect of over 35% in size. The procedure, abridged: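 cAMP accumulation in DRD2-HEK293 cells measured by HTRF after 1 h detection; compounds added 10 min before NKH477 (200nM […]) forskolin-analogue stimulation, 30 min at room temperature, with Ro20-1724 present at 0.1 mM final.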

Each structure is given as a SMILES string. Values without a mark were called inactive. Records with an inconclusive call do not appear. Calls of active or inactive are those of the source. Unless noted, the call rests on the fitted dose curve.

Muscarinic acetylcholine receptor M1 (Homo sapiens), sequence (P11229 whole entry, looked up): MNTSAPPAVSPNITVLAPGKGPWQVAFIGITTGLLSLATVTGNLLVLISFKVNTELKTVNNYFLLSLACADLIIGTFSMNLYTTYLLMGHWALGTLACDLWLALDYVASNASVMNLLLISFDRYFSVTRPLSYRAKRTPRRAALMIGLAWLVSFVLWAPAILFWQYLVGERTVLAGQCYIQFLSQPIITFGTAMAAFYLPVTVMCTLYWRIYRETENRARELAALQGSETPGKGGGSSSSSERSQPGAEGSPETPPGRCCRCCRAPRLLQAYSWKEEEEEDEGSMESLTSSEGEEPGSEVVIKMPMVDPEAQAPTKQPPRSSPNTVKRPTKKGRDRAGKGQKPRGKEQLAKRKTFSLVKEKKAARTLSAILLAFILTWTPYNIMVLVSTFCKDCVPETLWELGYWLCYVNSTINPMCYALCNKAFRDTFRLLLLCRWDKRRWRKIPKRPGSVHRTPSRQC
KiSS-1 receptor (Homo sapiens), sequence (Q969F8 whole entry, looked up): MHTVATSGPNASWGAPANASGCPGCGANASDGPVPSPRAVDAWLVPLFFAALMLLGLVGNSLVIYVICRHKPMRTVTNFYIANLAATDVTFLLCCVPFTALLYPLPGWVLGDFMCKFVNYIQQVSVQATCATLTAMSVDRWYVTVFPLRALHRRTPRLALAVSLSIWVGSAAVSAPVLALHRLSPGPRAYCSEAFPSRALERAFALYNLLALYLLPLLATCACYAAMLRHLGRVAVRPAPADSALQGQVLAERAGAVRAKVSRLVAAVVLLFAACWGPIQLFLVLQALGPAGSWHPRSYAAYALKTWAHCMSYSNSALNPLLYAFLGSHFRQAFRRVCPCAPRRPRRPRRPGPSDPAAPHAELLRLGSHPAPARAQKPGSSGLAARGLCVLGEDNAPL
Beta-2 adrenergic receptor (Homo sapiens), sequence (P07550 whole entry, looked up): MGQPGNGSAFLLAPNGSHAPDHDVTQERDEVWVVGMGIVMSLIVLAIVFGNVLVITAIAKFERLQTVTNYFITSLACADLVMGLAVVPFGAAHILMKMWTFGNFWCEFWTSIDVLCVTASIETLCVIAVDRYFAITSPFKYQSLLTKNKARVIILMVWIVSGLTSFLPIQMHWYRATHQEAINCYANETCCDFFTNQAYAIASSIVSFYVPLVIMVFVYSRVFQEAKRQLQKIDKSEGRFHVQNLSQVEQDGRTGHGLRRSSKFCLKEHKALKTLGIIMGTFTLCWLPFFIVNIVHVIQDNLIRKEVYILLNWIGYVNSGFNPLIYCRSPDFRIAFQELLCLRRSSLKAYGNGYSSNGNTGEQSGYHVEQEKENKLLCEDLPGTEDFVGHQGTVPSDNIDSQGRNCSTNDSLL
D(2) dopamine receptor (Homo sapiens), sequence (P14416 whole entry, looked up): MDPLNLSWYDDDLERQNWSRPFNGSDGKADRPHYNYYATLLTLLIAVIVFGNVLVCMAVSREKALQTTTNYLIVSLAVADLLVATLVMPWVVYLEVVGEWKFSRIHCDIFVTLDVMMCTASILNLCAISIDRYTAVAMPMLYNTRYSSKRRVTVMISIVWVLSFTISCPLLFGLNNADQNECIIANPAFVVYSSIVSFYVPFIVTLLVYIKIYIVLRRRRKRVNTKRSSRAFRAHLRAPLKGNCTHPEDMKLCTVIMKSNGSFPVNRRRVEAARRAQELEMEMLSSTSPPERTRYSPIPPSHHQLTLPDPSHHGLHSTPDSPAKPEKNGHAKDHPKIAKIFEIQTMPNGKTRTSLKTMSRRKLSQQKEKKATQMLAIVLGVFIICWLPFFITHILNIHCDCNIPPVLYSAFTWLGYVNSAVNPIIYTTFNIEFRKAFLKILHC
5-hydroxytryptamine receptor 2A (Homo sapiens), sequence (P28223 whole entry, looked up): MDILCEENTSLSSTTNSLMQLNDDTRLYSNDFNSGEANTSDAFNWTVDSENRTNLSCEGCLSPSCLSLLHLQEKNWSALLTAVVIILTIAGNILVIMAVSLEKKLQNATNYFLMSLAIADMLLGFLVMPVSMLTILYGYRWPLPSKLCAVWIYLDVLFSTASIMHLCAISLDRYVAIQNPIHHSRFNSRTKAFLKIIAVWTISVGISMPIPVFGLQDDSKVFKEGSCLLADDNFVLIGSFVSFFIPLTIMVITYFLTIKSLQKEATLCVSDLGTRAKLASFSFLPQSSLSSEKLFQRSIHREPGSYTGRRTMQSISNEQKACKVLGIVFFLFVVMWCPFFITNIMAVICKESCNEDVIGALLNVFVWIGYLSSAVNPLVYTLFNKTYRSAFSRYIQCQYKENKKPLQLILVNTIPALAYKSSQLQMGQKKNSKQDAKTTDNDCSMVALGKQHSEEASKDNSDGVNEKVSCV
Gonadotropin-releasing hormone receptor (Homo sapiens), sequence (P30968 whole entry, looked up): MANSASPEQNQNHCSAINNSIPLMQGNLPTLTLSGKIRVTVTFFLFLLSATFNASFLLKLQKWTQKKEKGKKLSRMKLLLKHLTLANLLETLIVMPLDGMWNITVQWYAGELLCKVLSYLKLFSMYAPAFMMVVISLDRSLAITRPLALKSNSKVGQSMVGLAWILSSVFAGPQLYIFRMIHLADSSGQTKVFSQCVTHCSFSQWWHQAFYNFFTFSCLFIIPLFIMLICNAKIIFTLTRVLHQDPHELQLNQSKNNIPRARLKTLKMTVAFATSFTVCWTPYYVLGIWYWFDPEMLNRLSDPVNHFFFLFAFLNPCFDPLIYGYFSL

For `FC1(F)C(F)(F)C(F)(F)C2(F)C(F)(F)C(F)(F)C(F)(F)C(F)(F)C2(F)C1(F)F` (configuration not stated), the Potency entry in [1], in [2], in test [3], in [4], in test [5] and in test [6] was “inactive” throughout. Besides, the Potency result in test [7], in [8], in test [9], in test [10], in test [11] and in [12] was “inactive” throughout. Further, the Potency entry in test [13], in [14], in [15], in [16], in test [17] and in test [18] was “inactive” each time. In test [19], the Potency entry was “inactive”.
With `Cc1ccc(O)c(C(=O)c2ccccc2)c1`, the Potency entry in test [1], in [2], in [3], in test [4], in [5] and in [8] was “inactive” in each case. For the same compound, the Potency entry in test [9], in test [10], in test [12], in test [13], in test [14] and in [17] was “inactive” in each case. The Potency entry in test [20] and in [19] was “inactive” each time.
Turning to `CC(CN=Cc1ccccc1O)N=Cc1ccccc1O` (configuration not stated), the Potency entry in [1], in test [2], in test [3], in [4], in [5] and in test [7] was “inactive” in each case. The Potency entry in test [8], in test [9], in [10], in [13], in test [14] and in test [15] was “inactive” throughout. The Potency result in test [16], in [17], in test [18] and in test [20] was “inactive” in each case.
Regarding `Clc1ccc(Nc2nnc(Cc3ccncc3)c3ccccc23)cc1`, the Potency result in [1], in [2], in test [3], in [4], in test [5] and in [6] was “inactive” in each case. Also, the Potency entry in [7], in [8], in [9], in test [10], in test [12] and in [14] was “inactive” in each case. The Potency result in test [15], in [16], in test [17], in [20] and in test [19] was “inactive” each time. Further, the Potency in [11] and in [13] was 18.3 µM (active) in each case.
With `O=[N+]([O-])c1cc[n+]([O-])cc1`, the Potency result in test [1], in test [3], in test [4], in test [5], in [6] and in [7] was “inactive” in each case. The Potency entry in [8], in test [9], in [10], in [11], in test [12] and in test [13] was “inactive” throughout. The Potency result in test [14], in test [15], in test [16], in [17], in test [18] and in test [20] was “inactive” in each case. In test [19], the Potency entry is “inactive”. Further, the Potency in test [2] was 61.1 µM (active).
For `O=C(O)CCCl`, the Potency result in [1], in [2], in test [3], in test [4], in test [5] and in test [7] was “inactive” each time. Besides, the Potency entry in test [8], in test [9], in [10], in [11], in [13] and in [14] was “inactive” each time. Further, the Potency result in test [15], in test [18], in [20] and in [19] was “inactive” throughout.
For `CCc1c(C)[nH]c2c1C(=O)C(CN1CCOCC1)CC2` (configuration not stated), the Potency entry in [1], in test [2], in test [3], in test [4], in test [5] and in test [7] was “inactive” throughout. Besides, the Potency result in test [8], in [9], in test [10], in test [12], in test [13] and in [14] was “inactive” in each case. In addition, the Potency result in test [15], in test [16] and in test [20] was “inactive” in each case. The Potency in test [19] is 750 nM (active).
As for `Nc1nc(N)c2nc(CNc3ccc(C(=O)N[C@@H](CCC(=O)O)C(=O)O)cc3)cnc2n1`, the Potency entry in [1], in [2], in test [3], in [4], in test [5] and in test [7] was “inactive” in each case. For the same compound, the Potency result in test [8], in test [15], in [17], in test [18], in [20] and in test [19] was “inactive” throughout.
